# ELG1 genotoxic: qHTS screen for small molecules that induce genotoxicity in human embryonic kidney (HEK293T) cells expressing luciferase-tagged ELG1; HEK293T ELG1-luciferase reporter, luminescence, 16 h; Potency, µM (series often up to 46 µM), for the others: at the highest dose activity change, positive = activation, most hits filed as activators; 1.3% of 330,000 active; AID 504466, 2011; further: % of control where 0% means no effect; nearly all actives have a fitted effect of over 60% in size
#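 Quantitative HTS format in 1536-well plates. HEK293T ELG1-luciferase reporter cells receive test compound and are incubated 16 hr at 37 °C, 5% CO2; ONE-Glo added, 30 min room temperature, then luminescence read.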
# NPC1 prom act: qHTS Assay for NPC1 Promoter Activators. Huh7 NPC1 promoter luciferase reporter, 24 h. Potency, µM (titrated, usually from 9.22 µM), for inactives: at the highest dose activation, actives largely listed as activators. 2.4% of 320,000 active; further: % of control where 0% means no effect; nearly all actives have a fitted effect of over 60% in size
#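 Quantitative HTS used a cell-based reporter: Huh7 cells stably bearing the NPC1 promoter upstream of luciferase were treated with compounds for 24 h, and promoter activation was read as luminescence.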
# SMN2 splice up: qHTS Assay for Enhancers of SMN2 Splice Variant Expression; HEK293 SMN2-luciferase splicing reporter, luminescence, 30-36 h; AID 1458, 2008; Potency, µM (titrated, usually from 46.1 µM), without a hit: top-dose activity change, positive = activation, actives largely listed as activators; 2.8% of 210,000 active; further: % of control where 0% means no effect; nearly all actives have a fitted effect of over 55% in size
#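 qHTS luciferase splicing reporter: luminescence rises when SMN2 exon 7 is included in transfected HEK293 cells. Compound exposure lasted 30-36 h at 37C, with 4.5 mM final sodium butyrate as control, followed by a ONE-Glo read.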
# FLuc counter: qHTS profiling assay for firefly luciferase inhibitor/activator using purifed enzyme and Km concentrations of substrates (counterscreen for miR-21 project). Potency, µM (titrated, usually from 57.5 µM), inactives show at the top dose activity change, negative = inhibition, hits mostly inhibitors. 6.9% of 360,000 active. Luciferin 4-monooxygenase (Photinus pyralis), P08659. purified FLuc, Km substrates, luminescence inhibition;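 further: plate controls were vehicle for no effect and reference inhibitor for full effect; nearly all actives have a fitted effect of over 55% in size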
# Target sequence (P08659 whole entry, looked up): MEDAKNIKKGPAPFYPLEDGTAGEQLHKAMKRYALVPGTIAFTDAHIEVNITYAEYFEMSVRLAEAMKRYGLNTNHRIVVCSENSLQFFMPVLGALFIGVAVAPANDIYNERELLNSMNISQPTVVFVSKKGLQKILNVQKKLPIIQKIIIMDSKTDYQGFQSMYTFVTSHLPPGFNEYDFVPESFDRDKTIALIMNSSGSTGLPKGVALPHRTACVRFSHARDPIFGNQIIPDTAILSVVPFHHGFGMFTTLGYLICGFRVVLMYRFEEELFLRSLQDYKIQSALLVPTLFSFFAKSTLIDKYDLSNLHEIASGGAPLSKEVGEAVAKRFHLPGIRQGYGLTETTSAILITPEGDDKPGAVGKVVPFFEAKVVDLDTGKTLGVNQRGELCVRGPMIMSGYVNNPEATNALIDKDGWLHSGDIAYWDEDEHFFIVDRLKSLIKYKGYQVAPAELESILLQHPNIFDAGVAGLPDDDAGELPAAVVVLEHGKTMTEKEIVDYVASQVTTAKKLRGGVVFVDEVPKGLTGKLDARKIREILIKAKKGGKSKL
#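 Purified P. pyralis luciferase, 10 nM final, with Km-level 10 uM D-luciferin and 10 uM ATP in 50 mM Tris acetate pH 7.5, 10 mM Mg acetate, 0.01% Tween-20, 0.05% BSA; 6-point qHTS titration about 60 µM downward; luminescence read.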
# KinaseGlo FLuc: Counterscreen for Luciferase (Kinase-Glo TM) Inhibition | Luciferin 4-monooxygenase (Photuris pensylvanica), Q27757 | Kinase-Glo luciferase, ATP luminescence, 8 min | Potency, µM (highest dose often 38.3 µM), for inactives: top-dose activity change, negative = inhibition, hits mostly inhibitors | 0.28% of 200,000 active | AID 1379, 2008; further: on the % scale 0 is the no-effect control and ±100 the full control effect; nearly all actives have a fitted effect of over 60% in size
#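 Light output from Kinase-Glo luciferase with luciferin and 10 uM ATP in 50 mM imidazole pH 7.2, KCl, MgCl2, Tween 20, BSA; compound pin-delivered, 8-min ambient incubation, then luminescence read.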
# Rab9 promoter act: qHTS Assay for Rab9 Promoter Activators. Huh7 Rab9 promoter-luciferase reporter, luminescence, 24 h. Potency, µM (series often up to 9.22 µM), without a hit: at the top dose activation, negative = inhibition, actives largely listed as activators. 2.8% of 320,000 active; further: % of control where 0% means no effect; nearly all actives have a fitted effect of over 60% in size
#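 Rab9 promoter-driven luciferase in stably transfected Huh7 cells; 1500 cells/well rested 2 h, exposed to compound in DMSO for 24 h at 37 °C, 5% CO2. Luminescence read 10 min after adding luciferase reagent at ambient temperature.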
# The depositor's hits bear a star; ? = inconclusive; / = no result given; [ ] = remark or other dose. Hits are enriched below; roughly 7.4% of the tested compounds scored in any of these assays. The call rests on the fitted dose curve; in most records, active means well fitted curve in the direction sought with a large enough effect; inconclusive means small, poorly fitted or top-dose-only effect, or another doubt; inactive means no such curve, though single readings can be large; an effect the other way counts as inactive or inconclusive. Potency means the concentration at half of the fitted maximal effect.
SMILES,ELG1 genotoxic,NPC1 prom act,SMN2 splice up,FLuc counter,KinaseGlo FLuc,Rab9 promoter act
CC(=O)c1ccc(NC(=O)Nc2ccccc2)cc1,1.8µM*,0.45µM*,11µM*,7.6µM*,-6%,0.32µM*
Brc1ccc2oc3c(N4CCOCC4)ncnc3c2c1,15%,?,19%,15µM*,-2%,?
Fc1ccc(Cc2nnc(-c3cccs3)o2)cc1,15%,21%,?,?,1%,?
COCCN(C(=S)Nc1ccc(C)cc1)C(C)c1ccco1 (stereo not given),1%,0%,/,13µM*,/,-1%
CCc1ccc2oc(C(=O)Nc3nonc3CC)c(C)c2c1,?,?,11%,?,/,3.5µM*
C=CCNc1nc(Nc2ccccc2F)nc(OCC)n1,19%,4µM*,11µM*,21µM*,-2%,4µM*
O=C(Nc1cccc(-c2nc3ccccc3o2)c1)c1cccnc1,-6%,-1%,-35%,?,2%,-1%
Cc1ccc(-c2nc(C#N)c(NCCc3ccccn3)o2)cc1,?,3.5µM*,?,?,-5%,?
Cc1ccc(S(=O)(=O)c2nc(-c3ccccc3F)oc2N2CCCCC2)cc1,/,/,-11%,-11%,/,/
COc1ccc(CCNC(=O)CCCn2nc(C)c3sc4ccccc4c3c2=O)cc1OC,/,/,/,13µM*,/,/
Cc1csc(NC(=O)CSc2nsc(SCC(=O)Nc3nc(C)cs3)c2C#N)n1,?,2.5µM*,11µM*,?,1%,1.6µM*
COc1ccc(Oc2c(C(F)(F)F)oc3c(CN4CCCC(C)C4)c(O)ccc3c2=O)cc1 (stereo not given),/,/,-3%,2%,/,/
O=C(Nc1cnccn1)Nc1ccc(Cl)cc1Cl,6%,22%,/,-6%,-5%,?
O=C(Nc1ncc(Cc2ccc(SC(F)F)cc2)s1)c1ccccc1,12%,-3%,-1%,13µM*,-1%,5%
C=Cc1ccc(CSc2cc(C)nc3nc(C)nn23)cc1,0%,-4%,/,2%,/,-9%
CCOC(=O)CNC(=O)Nc1nnc(-c2ccc(OCC)cc2)o1,8%,23%,-7%,12µM*,0%,3%
O=C(/C=C/c1ccccc1)N/C(=C/c1ccccc1)C(=O)N1CCCCC1,1%,1%,/,1%,/,11%
CC(=O)c1cccc(NC(=O)NCc2cccs2)c1,-3%,0%,7%,?,-6%,-6%
Cc1cc(C(=O)OCC(=O)c2ccc(Br)s2)no1,0%,-10%,-7%,9.5µM*,10%,0%
CC(C)=CC(=O)Nc1nnc(-c2ccccc2)s1,2.9µM*,2.2µM*,11µM*,?,0%,1.4µM*
COc1cc(/C=C2/NC(=O)N(c3cccc(Cl)c3)C2=O)ccc1O,8%,-13%,/,7%,-5%,-4%
c1ccc(-c2nnn(C34CC5CC(CC(C5)C3)C4)n2)cc1,?,7%,?,17µM*,-5%,18%
COc1ccc(C(=O)/C=C/c2ccc(OC)c(COc3ccccc3F)c2)cc1,-1%,-1%,-46%,?,2%,-2%
COc1cc(NC(=O)Cn2c(=O)ccc3cc(S(=O)(=O)N4CCCC4)ccc32)cc(OC)c1,/,/,/,-2%,/,/
O=C(CN(C(=O)CNS(=O)(=O)c1ccccc1)c1ccc(F)cc1)NCc1ccco1,-4%,3%,/,2%,/,-1%
SMILES,ELG1 genotoxic,NPC1 prom act,SMN2 splice up,FLuc counter,KinaseGlo FLuc,Rab9 promoter act
Cc1ncc([N+](=O)[O-])n1CC(=O)NC1CCCCCC1,-1%,-7%,-4%,-10%,-1%,-5%
O=C1NC(c2ccccc2Br)=N/C1=C\c1ccco1,?,13%,/,0.38µM*,/,?
Cc1ccc(NC(=S)c2ccc(N(C)C)cc2)cc1,3.7µM*,0.89µM*,4.5µM*,1.7µM*,-4%,1.3µM*
CC1CCc2sc(C(=O)NNC(=S)NCC3CCCO3)cc2C1 (stereo not given),8%,-2%,/,-16%,/,20%
Clc1ccc(-c2cc(CN3CCOCC3)no2)cc1,?,1.6µM*,/,12µM*,/,0.89µM*
CC(O)c1cccc(N=Cc2ccc3ccccc3c2O)c1 (stereo not given),-2%,-6%,/,27µM*,/,2%
Cc1ccc(C(=O)NCCc2ccccc2)cc1,?,?,/,0.54µM*,/,0.04µM*
O=C(NCC1CCCO1)C1CCN(C(=O)c2ccc(Cl)cc2)CC1 (stereo not given),2%,0%,-16%,2%,-3%,-19%
COC(=O)c1cccc(CSc2nc3ccccc3[nH]2)c1,?,2.5µM*,3.2µM*,7.6µM*,-9%,?
OC(COc1ccccc1)CSc1ncn[nH]1 (stereo not given),-1%,-3%,22%,0%,4%,0%
Cc1oncc1-c1csc(-c2ccccc2)n1,?,10%,13%,?,1%,29%
O=C(OCC(=O)N1CCc2ccccc21)c1c2c(nc3ccccc13)CCCC2,-19%,8%,/,6.7µM*,/,21%
COc1ccc(Cl)cc1NC(=O)CN(C)CC(=O)Nc1c(C)n(C)n(-c2ccccc2)c1=O,-6%,0%,/,3%,/,-8%
O=C(Nc1ccc2c(c1)OCO2)N1CCN(c2ccccc2Cl)CC1,?,?,1%,19µM*,-6%,?
Cc1cc(O)c(/C=N/Nc2ccccc2Cl)c(=O)o1,?,?,-1%,?,-2%,30%
COc1ccc(/C=N/NC(=O)CCn2nnc3ccccc32)cc1,3%,-4%,/,13µM*,/,1%
O=C(Nc1ncccc1Cl)C1COc2ccccc2O1 (stereo not given),?,-2%,-15%,17µM*,-5%,9%
c1ccc(COc2ccc3nocc3c2)cc1,?,3.2µM*,/,7.6µM*,/,2µM*
O=C(NCCc1nnc2ccc(SCC(=O)N3CCCC3)nn12)c1ccc(F)cc1,-1%,-3%,/,7%,/,0%
COc1cccc(NC(=O)c2cc(-c3ccc(C)o3)nc3ccccc23)c1,2%,18%,/,?,/,22%
O=C(O)c1cc(-c2cccs2)nc2ccc(Br)cc12,-1%,1%,/,19µM*,/,3%
CCCCCC(=O)N1CC2(CC(c3cccc(NC(=O)COc4ccc(Cl)cc4)c3)=NO2)C[C@@H]1C(N)=O (stereo not given in full),-10%,-1%,/,13µM*,/,-5%
Cc1nc(CSc2nsc(/C=C/N(C)C)c2C#N)cs1,1%,-15%,-4%,24µM*,-2%,13%
Cc1nn(-c2ccc(N3CCCCC3)nn2)c(C)c1CCC(=O)Nc1ccc(F)cc1,6%,?,/,13µM*,/,?
CCc1ccc2oc(-c3cccc(NC(=O)c4cccnc4)c3)nc2c1,-2%,?,16%,1.3µM*,5%,?

# High-throughput results: PubChem BioAssay, National Center for Advancing Translational Sciences (NCATS)
